Molecules are shown by their SMILES. The campaign covered roughly 310,000 compounds. About 14,000 (4.5%) showed an effect of 50% or more. The effect is printed as a negative number. The entries come from a sample that favours strong results as a whole.
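Further: peak tail current of the secondary pulse compared with the same well before compound.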

human ether-à-go-go-related gene (hERG) potassium channel, sequence (Q12809 whole entry, looked up): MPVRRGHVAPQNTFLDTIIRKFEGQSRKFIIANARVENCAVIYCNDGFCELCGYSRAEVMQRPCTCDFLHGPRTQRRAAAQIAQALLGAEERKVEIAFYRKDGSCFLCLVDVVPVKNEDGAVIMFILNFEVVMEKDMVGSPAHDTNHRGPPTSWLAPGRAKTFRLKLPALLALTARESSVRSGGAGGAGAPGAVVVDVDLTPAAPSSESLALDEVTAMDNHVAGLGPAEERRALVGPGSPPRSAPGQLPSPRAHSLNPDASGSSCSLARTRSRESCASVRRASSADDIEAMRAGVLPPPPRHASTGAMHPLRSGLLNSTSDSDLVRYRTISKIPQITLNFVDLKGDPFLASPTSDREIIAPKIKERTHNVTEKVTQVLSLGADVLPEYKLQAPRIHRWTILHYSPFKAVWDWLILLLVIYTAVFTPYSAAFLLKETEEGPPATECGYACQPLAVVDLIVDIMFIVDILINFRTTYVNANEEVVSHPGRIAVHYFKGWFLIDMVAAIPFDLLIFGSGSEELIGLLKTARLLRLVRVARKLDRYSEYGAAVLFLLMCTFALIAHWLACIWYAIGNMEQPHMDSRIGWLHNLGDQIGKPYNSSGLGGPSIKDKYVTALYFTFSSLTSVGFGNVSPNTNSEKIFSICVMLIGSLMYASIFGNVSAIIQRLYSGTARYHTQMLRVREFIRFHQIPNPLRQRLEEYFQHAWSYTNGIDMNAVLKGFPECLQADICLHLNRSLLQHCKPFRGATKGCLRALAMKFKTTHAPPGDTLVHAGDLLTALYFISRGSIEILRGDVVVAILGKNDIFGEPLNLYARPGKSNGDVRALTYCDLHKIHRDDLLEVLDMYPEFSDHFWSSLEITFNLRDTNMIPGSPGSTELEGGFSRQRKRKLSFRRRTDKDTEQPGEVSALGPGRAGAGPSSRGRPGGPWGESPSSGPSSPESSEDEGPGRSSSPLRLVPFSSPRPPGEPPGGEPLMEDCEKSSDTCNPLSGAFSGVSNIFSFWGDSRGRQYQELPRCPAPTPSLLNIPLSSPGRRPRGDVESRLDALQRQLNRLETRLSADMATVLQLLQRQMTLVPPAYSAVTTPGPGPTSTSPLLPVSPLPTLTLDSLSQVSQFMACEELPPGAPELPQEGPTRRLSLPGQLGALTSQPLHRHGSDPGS

The assay concerns the target human ether-à-go-go-related gene (hERG) potassium channel (human, UniProt Q12809). The experiment in a line: primary screen, population patch clamp on CHO cells stably expressing hERG; higher = less effect of the substance.
In the case of `CCOC(=O)c1nc(C)n(-c2ccc(Cl)cc2Cl)n1`, the “hERG current change (%, negative = inhibition) at 10uM” value is reported as 8.75%. As for `COCCn1c(SCC(=O)N2CCCCC2)nc2ccccc2c1=O`, the figure is -49.3%; as for `O=S(=O)(c1ccc(Cl)cc1Cl)N1CCCC1c1cccnc1` (centres unmarked), 7.32%. With `C=CCNC(=O)c1ccc2c3n(nc2c1)-c1ccc(C)cc1CO3` the figure was -24.6%.

`CCN(CC)S(=O)(=O)c1cccc(NC(=O)CCNC(=O)c2ccc([N+](=O)[O-])cc2)c1`: the “hERG current change (%, negative = inhibition) at 10uM” value is reported as -62.4%. Turning to `COc1ccccc1CNC(=O)CCS(=O)(=O)c1ccc2c(c1)CC(C)N2C(=O)C1CC1` (centres unmarked), the “hERG current change (%, negative = inhibition) at 10uM” value was 15%. Take `COc1ccc(C(=O)C2CCCN(C(=O)c3cccc(Cn4cccn4)c3)C2)cc1F` (centres unmarked): the “hERG current change (%, negative = inhibition) at 10uM” value was -14.5%. For `Cc1ccc(C)c(CN2CCC(CNC(=O)Nc3ccc(Br)cc3F)CC2)c1`, the “hERG current change (%, negative = inhibition) at 10uM” value is listed as -73.4%.

In the case of `Cc1ccc(N(CC(=O)N/N=C/c2cccnc2)S(=O)(=O)c2ccccc2)cc1`, the “hERG current change (%, negative = inhibition) at 10uM” value is on record as -52%. As for `Cc1ccc2nc(/C(C#N)=C\c3ccc(Oc4ccc([N+](=O)[O-])cn4)cc3)[nH]c2c1`, the figure is 1.61%; as for `COc1ccc(/C=C/C(=O)NC(=S)NNC(=O)c2c(-c3ccccc3)noc2C)cc1`, 11.4%; as for `C=CCc1cc(C=O)cc(OCC)c1OCc1ccc(Cl)cc1`, 31.4%.

For the molecule `COc1cccc(N2C(=O)/C(=C/c3ccc(C)o3)C(=O)NC2=S)c1`, the “hERG current change (%, negative = inhibition) at 10uM” value was 15%. Consider `CC(C)Cn1c(CN2CCN(C)C(CCO)C2)nc2ccccc21` (centres unmarked), for which the “hERG current change (%, negative = inhibition) at 10uM” value is given as 4.02%.

As for `COc1ccc(CCCC(=O)Nc2cc(C)ccc2OC)cc1`, the “hERG current change (%, negative = inhibition) at 10uM” value is reported as -14.2%. Turning to `CCOC(=O)c1c(NCC(C)C)c2ccccc2[nH]c1=O`, the “hERG current change (%, negative = inhibition) at 10uM” value was -1.01%. As for `COCCn1nnnc1C(c1ccc(OC)cc1OC)N1CCN(c2ccccc2F)CC1.Cl` (centres unmarked), the figure is -9.23%. With `CC(=O)Nc1ccc(S(=O)(=O)N2CCCN(S(=O)(=O)c3ccc(C)cc3)CC2)cc1` the figure was -72.8%; with `COc1ccc(-c2nc(N)n[nH]2)cc1OC`, 18.9%; with `C=CCNC(=O)c1cn(CC)c2cc(N3CCN(C(=O)c4ccco4)CC3)c(F)cc2c1=O`, -63.6%.

Take `CCOc1ccc2oc(=O)cc(CN3CCOCC3)c2c1`: the “hERG current change (%, negative = inhibition) at 10uM” value worked out at -1.8%. For `Cc1c(CN2CCCC(C(=O)c3cccc(OC(C)C)c3)C2)c(=O)n(-c2ccccc2)n1C` (centres unmarked), the “hERG current change (%, negative = inhibition) at 10uM” value is given as -57.2%. Turning to `CCCOC(=O)c1cccc(NC(=O)COc2ccc([N+](=O)[O-])cc2)c1`, the “hERG current change (%, negative = inhibition) at 10uM” value was -26.9%. For the molecule `Cc1cc(C(C)(C)C)ccc1OCCN(C)C`, the “hERG current change (%, negative = inhibition) at 10uM” value is recorded as -7.47%. For `CCN(CC)c1ccc(CN(C)CCc2ccc(OC)c(OC)c2)cc1`, the “hERG current change (%, negative = inhibition) at 10uM” value is -66.1%. As for `COc1ccc(C2/C(=C(\O)c3ccc4c(c3)OCCO4)C(=O)C(=O)N2CCCN(C)C)cc1` (centres unmarked), the figure is 17%. As to `O=S(=O)(Nc1ccc2c(c1)nc1n2CCN(Cc2ccccc2)C1)c1ccc(Cl)cc1`, the “hERG current change (%, negative = inhibition) at 10uM” value is -2.38%. Turning to `CCc1ccccc1NC(=O)C(CC)Sc1nc2cc3c(cc2c(=O)n1Cc1ccco1)OCO3` (centres unmarked), the “hERG current change (%, negative = inhibition) at 10uM” value is 17.1%. As for `CSc1cccc(NC(=O)CN(C2CCCCC2)S(C)(=O)=O)c1`, the figure is -7.59%. As for `COC(=O)c1ccc(SCc2cnc(Cl)s2)cc1`, the figure is 1.27%; as for `O=S(=O)(NC1CCN(Cc2ccccc2)CC1)c1ccc(Cl)cc1`, -41.3%. As to `COc1ccc(Cn2c(=O)[nH]c3cc(C(=O)N4CCN(c5ccccc5)CC4)ccc3c2=O)cc1`, the “hERG current change (%, negative = inhibition) at 10uM” value is 9.23%. With `CNC(=S)NNC(=O)c1cc(C(C)(C)C)nn1Cc1ccc(F)cc1` the figure was 14.6%; with `COc1ccc(CCNC(=O)CCc2nc3sc4c(c3c(=O)[nH]2)CCCC4)cc1`, 9.78%. As for `O=C1N(c2ccc(Cl)c(Cl)c2)CN(Cc2ccccc2)CN1n1cnnc1`, the figure is -25.9%. With `O=C(Nc1cc([N+](=O)[O-])ccc1N1CCOCC1)c1cccs1` the figure was 1.15%. With `CC1CN(C(=O)CSc2nc(N)cc(N)n2)CC(C)O1` (centres unmarked), the “hERG current change (%, negative = inhibition) at 10uM” value is on record as -10.3%. Regarding `COc1ccc(C(=O)/C=C/Nc2cc(C)on2)c(OC)c1`, the “hERG current change (%, negative = inhibition) at 10uM” value came out at -6.33%. Turning to `COc1ccc(COC(=O)CCNC(=O)c2ccc(Cl)cc2)cc1`, the “hERG current change (%, negative = inhibition) at 10uM” value was determined as -32.5%. As for `COc1ccccc1CNS(=O)(=O)c1cc(C)ccc1OC`, the figure is 9.32%; as for `O=C(NCc1ccccn1)C1CCC(=O)N(Cc2ccc(Cl)cc2)C1` (centres unmarked), 18.7%. As for `COc1ccc(-c2csc(NC(=O)C3CC(=O)N(Cc4ccco4)C3)n2)cc1` (centres unmarked), the figure is -70.4%; as for `COc1ccc(OC)c(-c2csc(NC(=O)CN3C(=O)C4CCCCC4C3=O)n2)c1` (centres unmarked), -0.554%; as for `CC1(C)CC(=O)C2=C(C1)N(CCN1CCOCC1)C1=C(C(=O)CC(C)(C)C1)C2c1cccc(Cl)c1`, -54%. Regarding `O=C(c1ccc([N+](=O)[O-])cc1)N1CCSC1c1ccc(Br)cc1` (centres unmarked), the “hERG current change (%, negative = inhibition) at 10uM” value is -64.2%. With `COc1cccc(CNC(=O)C2=Cc3cccc(OC)c3OC2)c1` the figure was 4.36%; with `O=C(CCCN1C(=O)c2ccccc2C1=O)NCc1ccco1`, 6.15%. Consider `O=C(Cn1c(=O)c2cccn2c2ccc(F)cc21)NCCCN1CCN(c2ccccc2F)CC1`, for which the “hERG current change (%, negative = inhibition) at 10uM” value is -50.5%. Consider `CSc1cccc(NC(=O)C2CCCN(c3ncnc4c3nc3n4CCCCC3)C2)c1` (centres unmarked), for which the “hERG current change (%, negative = inhibition) at 10uM” value was -47.9%.

Turning to `CC(=O)C(c1ccccc1)C(c1ccccc1)C(C)[N+](=O)[O-]` (centres unmarked), the “hERG current change (%, negative = inhibition) at 10uM” value is reported as 14.3%.

In the case of `CCOC(=O)c1c(C)[nH]c(C)c1S(=O)(=O)N(C)CC(=O)Nc1ccccc1OC`, the “hERG current change (%, negative = inhibition) at 10uM” value is listed as -60%.

Consider `CCn1cc(C(=O)NCc2ccc3c(c2)OCO3)c(=O)c2cc(F)c(N3CCN(C(=O)c4ccco4)CC3)cc21`, for which the “hERG current change (%, negative = inhibition) at 10uM” value worked out at -1.93%.

On to `O=C1CC(N2CCN(c3ccccn3)CC2)C(=O)N1c1ccc(Cl)cc1` (centres unmarked), for which the “hERG current change (%, negative = inhibition) at 10uM” value is 4.46%.

In the case of `O=[N+]([O-])c1cccc(S(=O)(=O)Nc2ccc(S(=O)(=O)Nc3nccs3)cc2)c1`, the “hERG current change (%, negative = inhibition) at 10uM” value was 13.9%. As for `COc1cccc(NC(=O)Cc2nnc(SCC(=O)NC(C)c3ccccc3)n2C)c1` (centres unmarked), the figure is 15.1%; as for `O=C(O/N=C\c1ccc(N2CCCCC2)c([N+](=O)[O-])c1)c1ccc(Cl)cc1Cl`, -1.17%; as for `CCOCCCNC(=O)c1ccc(OC)c(OC2CCN(C(C)C)CC2)c1`, 10.7%. For `O=C(Oc1cccc([N+](=O)[O-])c1)N1CCCCC1`, the “hERG current change (%, negative = inhibition) at 10uM” value is -0.619%. As for `O=[N+]([O-])c1ccc(C(O)C[n+]2ccccc2)cc1.[I-]` (centres unmarked), the figure is 12%. As to `COc1cccc(-c2ccc3ncnc(NCc4cccc(C)c4)c3c2)c1`, the “hERG current change (%, negative = inhibition) at 10uM” value was -0.57%. With `Cc1ccc(SCC(=O)OCC(=O)N2CCN(C(=O)c3ccco3)CC2)c(C)c1` the figure was -41.6%.

Turning to `Fc1ccc(COc2ccccc2-c2ccnc3ncnn23)cc1`, the “hERG current change (%, negative = inhibition) at 10uM” value came out at -6.51%. Consider `O=C(/C=C/c1ccc([N+](=O)[O-])cc1)NCc1cccnc1`, for which the “hERG current change (%, negative = inhibition) at 10uM” value is -42.7%.

In the case of `COn1c(SCc2ccc(C)cc2C)nc2ccccc2c1=O`, the “hERG current change (%, negative = inhibition) at 10uM” value is reported as 7.64%. In the case of `COc1ccc2c(c1)c(C(=O)CN1CCC3(CC1)OCCO3)c(C)n2Cc1ccccc1`, the “hERG current change (%, negative = inhibition) at 10uM” value is reported as -53%. Turning to `CC(C)CCNC(=O)C1CCCN(S(=O)(=O)c2ccc(F)cc2)C1` (centres unmarked), the “hERG current change (%, negative = inhibition) at 10uM” value is reported as 6.85%. With `COc1cc(/C=C(/NC(=O)c2ccccc2)C(=O)N2CCOCC2)c([N+](=O)[O-])cc1OC` the figure was -3.92%; with `Cc1cccc(NC(=S)N(CCN(C)C)Cc2cccs2)c1`, -25.8%. For `O=C(OCC1OC(Oc2ccc(O)cc2)C(O)C(O)C1O)c1ccccc1` (centres unmarked), the “hERG current change (%, negative = inhibition) at 10uM” value is 14.5%.

On to `O=Cc1c[nH]c2ccc(C(=O)c3ccccc3)cc12`, for which the “hERG current change (%, negative = inhibition) at 10uM” value came to 3.97%. Regarding `Fc1ccc(CN2CCN(c3ncnc4scc(-c5ccc(F)cc5)c34)CC2)cc1`, the “hERG current change (%, negative = inhibition) at 10uM” value is reported as 5.9%. As to `COc1ccccc1CN1CCN(C(=O)COc2ccc3ccccc3c2)CC1`, the “hERG current change (%, negative = inhibition) at 10uM” value is listed as -36%. As for `CCN(CC)S(=O)(=O)c1ccc(N2CCCCC2)c(NC(=O)c2ccncc2)c1`, the figure is -29.5%. As for `O=C(Nc1cccc(NC(=O)c2ccc(Br)cc2)c1)c1ccccc1`, the figure is 18%; as for `CCCCNC(=S)Nc1ccc(C(F)(F)F)cc1`, -52.8%; as for `Cc1ccc(NC(=S)N(CCCN(C)C)Cc2cc3cc4c(cc3[nH]c2=O)OCO4)cc1`, -41.7%.

On to `Cc1ccc(CCN2CC(C(=O)NCc3ccc4c(c3)OCO4)CC2=O)cc1` (centres unmarked), for which the “hERG current change (%, negative = inhibition) at 10uM” value is on record as -37.2%. As for `CCOC(=O)c1ccc(NC(=O)CSc2nc(=O)n3cccc(C)c3n2)cc1`, the figure is -21.9%; as for `O=C1NC2NC(=O)N([N+](=O)[O-])C2N1` (centres unmarked), 14.6%. As for `O=C(CN1CCN(CCO)CC1)Nc1ccc(Cl)cc1C(=O)c1ccccc1`, the figure is -72.8%; as for `CCC(=O)N1C(Cc2ccccc2)COC1(C)C` (centres unmarked), -73.4%. Regarding `CCOc1cc(CNCc2ccccn2)cc(Cl)c1OCC.Cl`, the “hERG current change (%, negative = inhibition) at 10uM” value was -0.796%. As to `Cc1ccc(-c2noc(C3CCCN(C(=O)c4ccc(C(C)(C)C)cc4)C3)n2)o1` (centres unmarked), the “hERG current change (%, negative = inhibition) at 10uM” value was determined as -19.8%.

As to `COCCCN(Cc1ccco1)C(=O)Cn1ncc2c(=O)oc3ccc(C)cc3c21`, the “hERG current change (%, negative = inhibition) at 10uM” value was found to be -49.6%. As to `CC(NC(=O)CCNC(=O)c1ccc(Br)cc1)c1ccc(S(N)(=O)=O)cc1` (centres unmarked), the “hERG current change (%, negative = inhibition) at 10uM” value is 15.3%. As for `CC1(C)Cc2c(cnn2-c2ccccc2)C(NC(=O)c2ccoc2)C1` (centres unmarked), the figure is -93.4%.

Values taken from article PMC4336329 (PLoS ONE, 2015).
